Data on 27 compounds can be found in PubChem BioAssay (NCI).

This is part of a sample that, as a whole, favours compounds with a hit. Of some 79,000 tested, about 15% had one in any assay. Unmarked numbers belong to inactive results. Calls of active or inactive are those of the source. No stated cut-off is given here; in the data, active means growth inhibition above about 70%; inactive means the rest.

The nature of this test: NCI Yeast Anticancer Drug Screen. Data for the mlh1 rad18 strain (AID 175). Particulars: S. cerevisiae mlh1 rad18 strain growth inhibition; at 50.0 µM; stronger effect = higher value. In short, it runs like this:
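Vehicle-treated cultures served as the reference for growth inhibition in a yeast strain carrying DNA damage repair alterations exposed to each compound.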
As for `COc1ccc(P2(=S)Oc3ccc(C(c4ccccc4)(c4ccccc4)c4ccccc4)cc3O2)cc1` (configuration not stated), the growth inhibition is 58.1%.

As for `Cc1cc[n+](C2=C(Nc3c(C)cccc3C)C(=O)c3ccccc3C2=O)cc1`, the growth inhibition was 71.2% (active).

For the compound `C(#C[PH+](c1ccccc1)c1ccccc1)c1ccccc1.C(#C[PH+](c1ccccc1)c1ccccc1)c1ccccc1.C(#C[PH+](c1ccccc1)c1ccccc1)c1ccccc1.[C-]#[O+].[C-]#[O+].[C-]#[O+].[Cr]`, the growth inhibition is 82.5% (active).

Consider `CC(=O)O.[RuH].c1ccc([PH+](c2ccccc2)c2ccccc2)cc1.c1ccc([PH+](c2ccccc2)c2ccccc2)cc1.c1ccc([PH+](c2ccccc2)c2ccccc2)cc1`, for which the growth inhibition was 66.5%.

On to `O=C(N/N=C/c1cc(Br)cc(Br)c1[O-])c1ccccc1O.O=C(N/N=C/c1cc(Br)cc(Br)c1[O-])c1ccccc1O.[Ni+2]`, for which the growth inhibition was 55.6%.

As to `O=C(C[n+]1ccccc1)C1CCc2ccccc2C1` (configuration not stated), the growth inhibition is 3.2%.

In the case of `CC(=O)[O-].CC(=O)[O-].O=C(N/N=C/c1cc(Cl)cc(Cl)c1[OH2+])c1ccncc1.[Zn+2]`, the growth inhibition is 70% (active).

In the case of `ClCCN(CCCl)CCN1c2ccc3ccccc3c2Sc2ccc3ccccc3c21`, the growth inhibition was 67.9%.

Turning to `C=CCc1cc(Cl)ccc1OC(=O)N(C)C`, the growth inhibition was 31.8%.

On to `CC(=O)[O][Sn]([CH3])([CH3])[c]1ccccc1`, for which the growth inhibition is 96.3% (active).

With `NCCNCCNCCNCCN` (tested in a mixture with another compound), the growth inhibition is 62.5%.

As for `CC(=O)[CH-]C(C)=O.CC(=O)[CH-]C(C)=O.[O-]c1ccccc1.[O-]c1ccccc1.[Ti+4]`, the growth inhibition is 16.9%.

On to `NC(=O)c1ccc(C(=O)Nc2ccc([As](=O)(O)O)cc2)cc1`, for which the growth inhibition was -15.9%.

Take `[C-]#[O+].[C-]#[O+].[CH3][Sn]([CH3])[c]1ccccc1.[Fe+5].[c-]1[c-][c-][cH-][c-]1`: the growth inhibition was 94% (active).

Take `CC(C)(C)S.[Hg]`: the growth inhibition is 99.5% (active).

Regarding `O=C(O)C(O)(c1ccc(-c2ccccc2)cc1)c1ccc(-c2ccccc2)cc1`, the growth inhibition was 96.8% (active).

Turning to `Cc1ccc2c(-c3ccccc3)c3ccccc3[s+]c2c1`, the growth inhibition is 99.2% (active).

For `CCOC(=O)[C]1([Pb]([CH3])([CH3])[CH3])N=NC(C(=O)OC)=C1C(=O)OC` (configuration not stated), the growth inhibition was 30.7%.

Consider `CCCNC1=C(C)C(=O)C2=C(C1=O)[C@H](COC(N)=O)[C@]1(OC)[C@@H]3N[C@@H]3CN21`, for which the growth inhibition is 79.8% (active).

On to `CC(=O)c1ccc(-[n+]2c(C)cc(-c3ccccc3)cc2C)cc1`, for which the growth inhibition was 21.9%.

Turning to `CN1C(=O)C23CC4=CC=CC(O)C4N2C(=O)C1(CO)SS3` (configuration not stated), the growth inhibition is 93.5% (active).

As to `CCN1CCC(O)(c2ccc(O)cc2)C(C(=O)c2ccc(O)cc2)C1` (configuration not stated), the growth inhibition is 86.7% (active).

For `CCCCCCCC[As](C)(=O)O`, the growth inhibition is 6.2%.

Turning to `CCCCCCC(=O)[O][Hg][c]1ccccc1`, the growth inhibition was 99.7% (active).

As to `CCC[CH2][Sn]1([CH2]CCC)[O]C(=O)CN=Cc2ccccc2[O]1`, the growth inhibition was 89.5% (active).

`C[C@]12CC[C@H](O)C[C@@H]1CC[C@@H]1[C@@H]2CC[C@]2(C)C(=O)/C(=C/O)C[C@@H]12`: the growth inhibition was 96.5% (active).

As to `CC(CCc1ccccc1)NC(C)C(O)c1ccc(O)cc1` (configuration not stated), the growth inhibition was 78.1% (active).
